Here are results for twelve compounds from PubChem BioAssay (NCATS).

Records with an inconclusive call do not appear. Calls of active or inactive are those of the source. Calls follow the shape of the dose curve; as a rule, active = well fitted curve in the direction sought with a large enough effect; inconclusive = small, poorly fitted or top-dose-only effect, or another doubt; inactive = no such curve, though single readings can be large; an effect the other way counts as inactive or inconclusive.
Potency is read from the fitted curve at half-maximal effect.

The nature of one assay: Counterscreen qHTS for small molecule stabilizers of the endoplasmic reticulum resident proteome: GLuc-NoTag assay (AID 1508627).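 As to activity change, negative = inhibition: SH-SY5Y cells given compound then 100 nM thapsigargin to empty ER calcium; 0% = thapsigargin alone and -100% = DMSO vehicle control.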 Conditions: Gaussia luciferase NoTag secretion counterscreen, luminescence, thapsigargin 100 nM for final 4 h; series mostly up to 76.4 µM; activity change, negative = inhibition: at the top concentration. A digest of the protocol:
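Counterscreen line: SH-SY5Y-GLuc-NoTag. Seed, 5 h; compound, 19 h; thapsigargin 100 nM, 4 h; 37C/5% CO2. Readout: secreted GLuc luminescence, coelenterazine 0.07x final, no lysis.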
A general note: Counterscreens check selectivity or assay interference.
For `COc1c2c(c(C(=O)/C=C/C(C)=C/c3ccccc3)c3c1OCO3)CCN(C)C2`, the “activity change, negative = inhibition” value is -0.865% (inactive).

`COc1ccc(C2Nc3ccccc3C(=O)N2c2ccccc2)cc1COc1ccc(NC(C)=O)cc1` (stereo unspecified): the “activity change, negative = inhibition” value is -20.3% (inactive).

As to `O=C(Nc1ncccn1)c1ccc([N+](=O)[O-])o1`, the “activity change, negative = inhibition” value was 58.5% (inactive). With `COc1cccc(CN2CCN(C(=O)c3ccc(-c4ccccc4)cc3)CC2)c1`, the “activity change, negative = inhibition” value is -14.2% (inactive). On the same count and under the same terms, the figure for `C1CCC[C@H]2CCCN3CC[C@H](CCCCCC[C@@H]4CCCN5CC[C@H](CC1)OC45)OC23` is 16.2% [at 9.46 µM] (inactive). As to `O=C(c1ccccc1)N1CCN(Cc2cccc(Oc3ccccc3)c2)CC1`, the “activity change, negative = inhibition” value is -17.6% (inactive).

Turning to `COc1cc(OC)cc(C(=O)N2CCN(Cc3ccccc3C(F)(F)F)CC2)c1`, the “activity change, negative = inhibition” value was 12.8% (inactive). For the compound `CC(=O)N[C@H]1C(O[C@@H]2O[C@H](C[C@@H](O)[C@H]3O[C@@H](N4CCC(=O)NC4=O)[C@H](O)[C@@H]3O)[C@H](O)[C@H](O)[C@H]2NC(=O)/C=C/CCCCCCCCCCC(C)C)OC(CO)[C@@H](O)[C@@H]1O` (stereo partly specified), the Potency was 35.5 µM (active). On to `O=C(O)/C=C/C(=O)Nc1ccc(OC(F)(F)Cl)cc1`, for which the “activity change, negative = inhibition” value was 7.87% (inactive).

Consider `COc1cc(CN2CCN(C(=O)c3ccc(-c4ccccc4)cc3)CC2)cc(OC)c1OC`, for which the “activity change, negative = inhibition” value is -12.1% (inactive). For the compound `COc1cc2c(cc1OC)[C@H](C)N(CC1C(=O)O[C@@H]3C[C@@]4(C)CCC[C@H](C)[C@@]45OC5[C@H]13)CC2` (stereo partly specified), the Potency is 35.5 µM (active). Regarding `OC[C@H]1NC[C@H](O)[C@@H](O)[C@@H]1O`, the “activity change, negative = inhibition” value was -15.7% [at 38.7 µM] (inactive).

A further assay can be described thus: Confirmatory qHTS for small molecule stabilizers of the endoplasmic reticulum resident proteome: Secreted ER Calcium Modulated Protein (SERCaMP) assay (AID 1508628). Also: nearly all actives have a fitted effect of over 40% in size.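 As to activity change, negative = decrease: SH-SY5Y cells given compound 16 h then thapsigargin 100 nM for 4 h; % is scaled to controls: 0 for no effect and ±100 for the full control effect.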 Particulars: SERCaMP secreted luciferase ER calcium/proteostasis reporter; series mostly up to 76.3 µM; activity change, negative = decrease: at the top concentration. Put shortly: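 GLuc-SERCaMP-expressing SH-SY5Y cells, pretreated 16 h with compound, are challenged with thapsigargin to empty ER calcium stores; after 4 h, coelenterazine is added directly to the medium and luminescence is imaged.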
In general terms: In qHTS, concentration-response curves come from the screen itself.
On to `COc1cccc(CN2CCN(C(=O)c3ccc(-c4ccccc4)cc3)CC2)c1`, for which the “activity change, negative = decrease” value is -52.7% (inactive). Still for that read-out and setting: the figure for `COc1cc(OC)cc(C(=O)N2CCN(Cc3ccccc3C(F)(F)F)CC2)c1` is -68.4% (inactive).

As to `CC(=O)N[C@H]1C(O[C@@H]2O[C@H](C[C@@H](O)[C@H]3O[C@@H](N4CCC(=O)NC4=O)[C@H](O)[C@@H]3O)[C@H](O)[C@H](O)[C@H]2NC(=O)/C=C/CCCCCCCCCCC(C)C)OC(CO)[C@@H](O)[C@@H]1O` (stereo partly specified), the Potency is 0.562 µM (active).

With `O=C(O)/C=C/C(=O)Nc1ccc(OC(F)(F)Cl)cc1`, the “activity change, negative = decrease” value was -33.3% (inactive). Still for that read-out and setting: the figure for `COc1cc(CN2CCN(C(=O)c3ccc(-c4ccccc4)cc3)CC2)cc(OC)c1OC` is -80.9% (inactive).

Regarding `OC[C@H]1NC[C@H](O)[C@@H](O)[C@@H]1O`, the “activity change, negative = decrease” value is 11.8% [at 38.8 µM] (inactive).

The nature of a further assay: Cell Viability qHTS for small molecule stabilizers of the endoplasmic reticulum resident proteome (AID 1508629).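 Also: compound exposure about 46 h in total before the viability read.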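 As to max response: human SH-SY5Y neuroblastoma cells carrying the GLuc-SERCaMP reporter; % is scaled to controls: 0 for no effect and ±100 for the full control effect.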 Particulars: cell viability counter-screen, 100 nM thapsigargin for final 4 h.
On to `CC(=O)N[C@H]1C(O[C@@H]2O[C@H](C[C@@H](O)[C@H]3O[C@@H](N4CCC(=O)NC4=O)[C@H](O)[C@@H]3O)[C@H](O)[C@H](O)[C@H]2NC(=O)/C=C/CCCCCCCCCCC(C)C)OC(CO)[C@@H](O)[C@@H]1O` (stereo partly specified), for which the Potency was 0.398 µM (active). Regarding `O=C(O)/C=C/C(=O)Nc1ccc(OC(F)(F)Cl)cc1`, the max response is 5.17% (inactive). For `OC[C@H]1NC[C@H](O)[C@@H](O)[C@@H]1O`, the max response was 6.89% (inactive).
